What is called AC50 is the concentration giving half of the maximal activity seen.

Molecules are shown by their SMILES. Where “and” joins values, the source holds several entries; their conditions need not be identical. Equal values may be shown once. Records with an inconclusive call do not appear. Some compounds were tested as several samples or in several runs, with calls that do not always agree. Calls of active or inactive are those of the source. The calls were made as follows, unless noted: active = hit-call score of the fitted dose curve at least 0.9, where 1 is the maximum; inactive = score below 0.9.

Data on seven compounds can be found in PubChem BioAssay (EPA / NIEHS).

A short description of test [1]: CCTE_Mundy_HCI_Cortical_NOG_BPCount: CCTE's Neurite Outgrowth Assay in rat cortical cells for Branch Point Count, Mundy Lab (AID 2284237).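 As to AC50: branch points counted about two days after chemical exposure.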 The procedure, abridged: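 Measured 50.33 h after dosing, this morphology endpoint uses rat primary cortical cultures labelled for betaIII-tubulin. Branch points are quantified by high-content imaging, with DMSO as negative control and baseline.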

Test [2] is described as follows: CCTE_Mundy_HCI_hNP1_Casp3_7: CCTE's Caspase-Glo 3/7 Assay in human neuroprogenitor cells for Apoptosis, Mundy Lab (AID 2284240). An outline of the steps:
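Apoptosis is scored by activated caspase-3/7 luminescence in WA09-derived neural progenitor cells, measured 26.5 h after chemical dosing. Values represent gain of signal relative to DMSO vehicle.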

Test [3] is described as follows: CCTE_Mundy_HCI_hNP1_CellTiter: CCTE's Cell Titer-Glo 2 Assay in human neuroprogenitor cells for Viability, Mundy Lab (AID 2284241; active = hit-call score of the fitted dose curve at least 0.9, where 1 is the maximum). The procedure, abridged:
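Human neural progenitor cells (hNP1, WA09-derived) were plated on poly-L-ornithine/laminin and grown 40 to 44 hours at 37 °C, 5% CO2 before chemical addition. Twenty-four hours later, ATP was measured by CellTiter-Glo luminescence; loss of signal versus DMSO indicates reduced viability.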

A short description of test [4]: CCTE_Mundy_HCI_Cortical_Synap_Neur_Matur_NeuronCount: CCTE's Synaptogenesis and Neurite Maturation Assay in rat cortical cells for Neuron Count, Mundy Lab (AID 2284242; active = hit-call score of the fitted dose curve at least 0.9, where 1 is the maximum). The procedure, abridged: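 Imaging-based neuron count in rat cortical cultures after chemical exposure from DIV 7 to DIV 12, with AraC added at DIV 5. Activity is fitted relative to DMSO.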
Test [5] is described as follows: TAMU_PeakParms_SingleDonor1434_QT: Texas A&M University (TAMU) 1.5-hr Human Induced Pluripotent Stem Cell (iPSC)-derived Cardiomyocytes Calcium (Ca+2) Flux Assay for Cardiotoxicity: QT (decay-rise ratio) (AID 2284235; active = hit-call score of the fitted dose curve at least 0.9, where 1 is the maximum). An outline of the steps: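 iPSC-derived cardiomyocytes (single donor 1434) dosed at 0.2, 1, 10, 100 uM final in 0.5% DMSO, 90 min at 37C. Ca2+ flux fluorescence decay/rise ratio; EC05 (5% increase versus DMSO) as POD, excluding beat-arrest and severe-notch data.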

Read-out in test [6]: Collagen I, COL1A1 (gene 1277)
The experiment in a line: BSK_MyoF_CollagenI: BioMAP Diversity Plus: MyoF Assay for Collagen I Biomarker Activity (AID 2284238). To be noted: primary human lung fibroblasts. An outline of the steps: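 ELISA readout of Collagen I after 24 h chemical treatment of primary human lung fibroblast cultures; gain of signal scored relative to DMSO vehicle baseline.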

Read-out in test [7]: Collagen III, COL3A1 (gene 1281)
The experiment in a line: BSK_MyoF_CollagenIII: BioMAP Diversity Plus: MyoF Assay for Collagen III Biomarker Activity (AID 2284239). To be noted: primary human lung fibroblasts. An outline of the steps: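 Lung fibroblast culture; 24 h compound exposure; collagen III by ELISA; gain-of-signal fit vs DMSO baseline.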

Read-out in test [8]: Interleukin 17F (IL17F), IL17F (gene 112744)
The experiment in a line: BSK_BT_xIL17F: BioMAP Diversity Plus: BT Assay for Interleukin 17F (IL17F) Biomarker Activity (AID 2284243). The note with it: primary human B cells with PBMC. The procedure, abridged:
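Secreted IL-17F, read on LumineX xMAP beads, was taken as the endpoint. Cultures combined human B cells and peripheral blood mononuclear cells, sampled 24 hours after dosing, with DMSO serving as negative control.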

Read-out in test [9]: Actin alpha 1 (ACTA1), ACTA1 (gene 58)
Kind of test: BSK_MyoF_ACTA1: BioMAP Diversity Plus: MyoF Assay for Actin alpha 1 (ACTA1) Biomarker Activity (AID 2284244). The note with it: primary human lung fibroblasts. An outline of the steps: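 Measured by ELISA: alpha-smooth muscle actin in human primary lung fibroblasts 24 h after dosing, with DMSO as baseline and upward signal change as the fitted direction.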

Read-out in test [10]: Interleukin 2 (IL2), IL2 (gene 3558)
Kind of test: BSK_BT_xIL2: BioMAP Diversity Plus: BT Assay for Interleukin 2 (IL2) Biomarker Activity (AID 2284245). The note with it: primary human B cells with PBMC. The procedure, abridged: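 Secreted interleukin-2 from human B cell/PBMC co-cultures, measured 24 h post-dosing by Luminex multiplex immunoassay. Upward-direction curve fitting against DMSO baseline.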

Read-out in test [11]: Basic fibroblast growth factor (bFGF), FGF2 (gene 2247)
The experiment in a line: BSK_MyoF_bFGF: BioMAP Diversity Plus: MyoF Assay for Basic fibroblast growth factor (bFGF) Biomarker Activity (AID 2284246). The note with it: primary human lung fibroblasts. An outline of the steps: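 In this multiplexed cell system, lung fibroblasts (human primary) receive test chemical for 24 h before ELISA detection of bFGF; DMSO defines baseline and the analysis direction is positive.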

Read-out in test [12]: Collagen IV, COL4A1 (gene 1282)
Kind of test: BSK_MyoF_CollagenIV: BioMAP Diversity Plus: MyoF Assay for Collagen IV Biomarker Activity (AID 2284247). To be noted: primary human lung fibroblasts. An outline of the steps:
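Activity is scored as a signal increase over DMSO in an ELISA for Collagen IV, measured on human lung fibroblasts at 24 h after chemical treatment. Cytotoxicity is checked in parallel cultures by sulforhodamine B total-protein staining.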

Read-out in test [13]: Monokine induced gamma interferon (MIG), CXCL9 (gene 4283)
Kind of test: BSK_KF3CT_MIG: BioMAP Diversity Plus: KF3CT Assay for Monokine induced gamma interferon (MIG) Biomarker Activity (AID 2284248). The note with it: primary human keratinocytes with fibroblasts. The procedure, abridged:
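ELISA read-out of MIG after 24 h chemical exposure of human skin primary co-culture (keratinocytes, foreskin fibroblasts). Gain of signal relative to DMSO negative control was analysed.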

Read-out in test [14]: Vascular cell adhesion molecule 1 (VCAM1), VCAM1 (gene 7412)
The experiment in a line: BSK_BF4T_VCAM1: BioMAP Diversity Plus: BF4T Assay for Vascular cell adhesion molecule 1 (VCAM1) Biomarker Activity (AID 2284249). The note with it: primary human bronchial epithelial cells with fibroblasts. The procedure, abridged:
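Human bronchial epithelial cell and dermal fibroblast co-culture exposed 24 h. VCAM-1 measured by ELISA; parallel SRB total-protein staining for cytotoxicity. Fitted in positive direction relative to DMSO.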

Read-out in test [15]: Collagen I, COL1A1 (gene 1277)
Kind of test: BSK_hDFCGF_CollagenI: BioMAP Diversity Plus: hDFCGF Assay for Collagen I Biomarker Activity (AID 2284250). The note with it: primary human foreskin fibroblasts. An outline of the steps:
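Cells were primary human foreskin fibroblasts treated for 24 h. Collagen I levels were then determined by ELISA and compared against DMSO controls.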

Read-out in test [16]: Interferon-inducible T-cell alpha chemoattractant (ITAC), CXCL11 (gene 6373)
The experiment in a line: BSK_hDFCGF_ITAC: BioMAP Diversity Plus: hDFCGF Assay for Interferon-inducible T-cell alpha chemoattractant (ITAC) Biomarker Activity (AID 2284251). To be noted: primary human foreskin fibroblasts. An outline of the steps: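 Fibroblasts (human foreskin, primary) are treated with chemical, cultured 24 h, then assayed for I-TAC by ELISA. Overt toxicity is checked in parallel cultures by sulforhodamine B staining of total protein at the same time point.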

Read-out in test [17]: Plasminogen activator inhibitor-1 (PAI1), SERPINE1 (gene 5054)
The experiment in a line: BSK_KF3CT_PAI1: BioMAP Diversity Plus: KF3CT Assay for Plasminogen activator inhibitor-1 (PAI1) Biomarker Activity (AID 2284252). The note with it: primary human keratinocytes with fibroblasts. An outline of the steps: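 Signal is PAI-1 detected by ELISA in a human skin-derived keratinocyte/fibroblast co-culture, 24 h after dosing; DMSO served as negative control and baseline.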

Read-out in test [18]: Monocyte Chemoattractant Protein-1 (MCP1), CCL2 (gene 6347)
The experiment in a line: BSK_IMphg_MCP1: BioMAP Diversity Plus: IMphg Assay for Monocyte Chemoattractant Protein-1 (MCP1) Biomarker Activity (AID 2284253). The note with it: primary human endothelial cells with macrophages. An outline of the steps:
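Human venular endothelial cells co-cultured with macrophages; MCP-1 measured by ELISA 24 hours post-dose and fitted against DMSO. Cytotoxicity monitored by SRB total-protein staining in parallel cultures.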

Read-out in test [19]: Interleukin-8 (IL8), CXCL8 (gene 3576)
The experiment in a line: BSK_KF3CT_IL8: BioMAP Diversity Plus: KF3CT Assay for Interleukin-8 (IL8) Biomarker Activity (AID 2284254). The note with it: primary human keratinocytes with fibroblasts. An outline of the steps:
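IL-8 read-out: ELISA, 24 h post-dose, human skin primary co-culture (keratinocytes + foreskin fibroblasts). DMSO = baseline; positive-direction fit.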

Read-out in test [20]: Macrophage Inflammatory Protein-1 Alpha (MIP1a), CCL3 (gene 6348)
Kind of test: BSK_IMphg_MIP1a: BioMAP Diversity Plus: IMphg Assay for Macrophage Inflammatory Protein-1 Alpha (MIP1a) Biomarker Activity (AID 2284255). The note with it: primary human endothelial cells with macrophages. The procedure, abridged: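 Co-culture of human venular endothelial cells and macrophages exposed to compounds for 24 h; MIP-1a measured by ELISA relative to DMSO. Cytotoxicity assessed in parallel cultures by sulforhodamine B total-protein staining at 560 nm.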

`CC[C@H]1OC(=O)[C@H](C)[C@@H](O[C@H]2C[C@@](C)(OC)[C@@H](O)[C@H](C)O2)[C@H](C)[C@@H](O[C@@H]2O[C@H](C)C[C@H](N(C)C)[C@H]2O)[C@](C)(O)C[C@@H](C)C(=O)[C@H](C)[C@@H](O)[C@]1(C)O`: the compound was called inactive in [1], in [2], in [3] and in [4].

As for `NC(=O)NO`, the result in test [5], in [1], in test [2], in test [3] and in test [4] was inactive.

With `O=C1CCC(N2C(=O)c3ccccc3C2=O)C(=O)N1` (centres undefined), the result in test [1], in [2], in test [3] and in [4] was inactive.

Regarding `CCCCCCc1ccc(O)cc1O`, the outcome in [5] was inactive.

In the case of `O=P(OC(CCl)CCl)(OC(CCl)CCl)OC(CCl)CCl`, in test [1], the AC50 is 20.8 µM (active). Also, the result in test [2] and in test [4] was inactive.

For the compound `Cn1cnc([N+](=O)[O-])c1Sc1ncnc2nc[nH]c12`, the outcome in [6], in test [7], in test [8], in [9], in test [11] and in [12] was inactive. Also, the result in test [13], in test [14], in [15], in test [17], in test [18] and in test [19] was inactive. In addition, the outcome in test [20] was inactive. Further, the AC50 in [9] was 0.254 µM (active); in test [10], 9.43 µM (active) and 12.6 µM (active); in test [14] it was 12.6 µM (active); in test [16], 3.66 µM (active) and 12.6 µM (active); in test [20] it was 12.2 µM (active).

With `Cn1c(=O)c2c(ncn2C)n(C)c1=O`, the compound was called inactive in [1], in test [2], in [3] and in [4].
